The values below come from PubChem BioAssay AID588726 (The Scripps Research Institute Molecular Screening Center, 2011).

About 8,200 (2.3%) of roughly 360,000 compounds were called active. Rule as the data show it: active = inhibition above about 27%; inactive = the rest. Shown is part of a subset that was picked to be rich in actives.

For this test, the target named is Fructose-bisphosphate aldolase (Mycobacterium tuberculosis (strain ATCC 25618 / H37Rv)) (UniProt P9WQA3). The test is described as follows: Mtb FBA enzyme inhibitors, primary screen, biochemical, fluorescence, strain H37Rv (AID 588726).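 Also: 0% = vehicle and 100% = reference inhibitor.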 Particulars: purified M. tuberculosis FBA, fluorescence read-out, at 1 µM, stronger effect = higher value.
Sequence of Fructose-bisphosphate aldolase (Mycobacterium tuberculosis (strain ATCC 25618 / H37Rv)) (P9WQA3 whole entry, looked up): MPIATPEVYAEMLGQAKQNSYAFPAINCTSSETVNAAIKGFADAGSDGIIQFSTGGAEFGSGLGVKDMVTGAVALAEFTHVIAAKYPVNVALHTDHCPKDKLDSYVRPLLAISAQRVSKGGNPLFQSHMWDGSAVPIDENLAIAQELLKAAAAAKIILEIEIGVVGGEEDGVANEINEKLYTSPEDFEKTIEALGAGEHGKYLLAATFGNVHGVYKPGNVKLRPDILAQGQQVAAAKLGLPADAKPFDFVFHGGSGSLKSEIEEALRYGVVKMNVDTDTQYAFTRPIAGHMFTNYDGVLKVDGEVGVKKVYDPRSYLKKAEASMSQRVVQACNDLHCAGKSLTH
As a reminder, the inhibition is the relative decrease from the control value, in per cent. As for `Cc1nc2ccc(C(=O)N3CCSCC3)cc2s1`, the inhibition is -8.83% (inactive).
For the molecule `C=CCOc1cccc(C2NC(=O)c3ccccc3O2)c1` (stereo unspecified), the inhibition was 5.49% (inactive).
Regarding `C=CCn1c(N)c(C(=O)OCC(C)C)c2nc3ccccc3nc21`, the inhibition is 88.6% (active).
On to `Cc1ccc(S(=O)(=O)Nc2nc(N)n(-c3ccccc3)n2)cc1`, for which the inhibition is -1.75% (inactive).
With `O=c1[nH]c(-c2ccccc2)c(-c2ccccc2)[nH]1`, the inhibition was 133% (active).
With `CCC1Oc2ccccc2N(CC(=O)NCCCN2CCN(CC)CC2)C1=O` (stereo unspecified), the inhibition is -0.48% (inactive).
As for `COc1ccc(CNC(=O)c2cc(C(=O)C3CC3)c[nH]2)cc1`, the inhibition was 5.17% (inactive).
For the molecule `CCN(CCn1cccn1)C(=O)CC1C(=O)NCCN1Cc1cccc(OC)c1OC` (stereo unspecified), the inhibition is 0.01% (inactive).
Consider `NS(=O)(=O)c1ccc2nc(NC(=O)C3=COCCO3)sc2c1`, for which the inhibition is 1.72% (inactive).
As for `Cc1ccc(-c2nc3ccccc3[nH]2)cc1N`, the inhibition was 176% (active).
Under `CC(=O)Nc1ccc(Nc2ncnc3c2nnn3Cc2ccccc2Cl)cc1` stands 2.68% (inactive); under `CC(=O)c1ccc(N2CCN(CC(O)c3ccccc3)CC2)cc1` (stereo unspecified), -0.54% (inactive).
Turning to `COc1ccc(NC(=O)C2C3C=CC(C3)C2C(=O)NCc2ccccn2)c(OC)c1` (stereo unspecified), the inhibition is 3.99% (inactive).
Take `COc1ccc(NC(=O)CSc2nnc(C3CC3)n2C)cc1S(=O)(=O)N1CCCCC1`: the inhibition was -1.4% (inactive).
Consider `CC(C)c1ccc(C(=O)OC2CCOC2=O)cc1` (stereo unspecified), for which the inhibition was -2.02% (inactive).
With `CCN(CC)CCn1c(N)c(S(=O)(=O)c2ccccc2)c2nc3ccccc3nc21`, the inhibition is 73.8% (active).
Consider `COc1ccc(C2CC(c3cccs3)=Nc3ccccc3S2)cc1OC` (stereo unspecified), for which the inhibition is 6.74% (inactive).
Consider `CC[C@@]1(C(=O)OC)N[C@H](CN(C)C(C)=O)[C@@H]2C(=O)N(C)C(=O)[C@@H]21`, for which the inhibition was -0.4% (inactive).
In the case of `COc1ccc2[nH]c3ccc(OC)cc3c2c1`, the inhibition was 28.3% (active).
Consider `CCCc1cc(=O)oc2c(C)c(OCC(=O)NCc3ccccn3)ccc12`, for which the inhibition was 0.52% (inactive).
Consider `CC1C(C)N(C(=O)CCl)c2ccccc2N1C(=O)CCl` (stereo unspecified), for which the inhibition is -0.21% (inactive).
Under `O=C(CN(C(=O)c1nsc(Cl)c1Cl)c1cccc(F)c1)NC1CCCC1` stands 0.07% (inactive); under `CC(C)(C)OC(=O)NC(Cc1ccccc1)C(=O)NC(CSC1CCCCO1)C(=O)NN` (stereo unspecified), -0.07% (inactive); under `O=C(CCc1ccccc1)Nc1nn[nH]n1`, 2.03% (inactive).
As for `O=[N+]([O-])c1cccc(C=NN=Cc2ccccc2O)c1`, the inhibition was 1.54% (inactive).
On to `COc1ccc(C(=O)N(CCN2CCOCC2)CC(=O)NC2CCCC2)cc1OC`, for which the inhibition is -0.65% (inactive).
Under `COc1cccc(NC(=O)CC(c2ccc(OC(C)C)cc2)c2ccccc2OC)c1` (stereo unspecified) stands 1.51% (inactive).
Consider `C=CCC(CC=C)(C(N)=O)c1ccccc1`, for which the inhibition was -1.04% (inactive).
Under `Cc1ccc2nnn(Cc3cccc(C(C)(C)C)c3O)c2c1` stands -1.49% (inactive).
For the molecule `CCN(C(=O)COC(=O)CCC(=O)c1cccs1)C1CCCCC1`, the inhibition was 4.65% (inactive).
`CN1CCn2cnc(C(=O)NCC(=O)OC(C)(C)C)c2C1=O`: the inhibition is -1.37% (inactive).
Turning to `CCc1ccc(-c2cc(C(=O)NCc3ccco3)c3ccccc3n2)s1`, the inhibition was 54.1% (active).
Under `COc1ccccc1N(C)S(=O)(=O)c1ccc(C(=O)NC2CCCCCC2)cc1` stands 2.13% (inactive).
As to `CCOc1ccccc1N(CC(=O)NC1CCCCC1)C(=O)CCCC(=O)Nc1ccccn1`, the inhibition was -0.58% (inactive).
For `CC(C)c1cc(C(=O)N(C)C2CCCN(Cc3ccccc3F)C2)n(C)n1` (stereo unspecified), the inhibition is 2.62% (inactive).
Under `Cc1cc(C)cc(OCC(=O)OCC(=O)NC2CCCC2)c1` stands -0.07% (inactive); under `O=C(Nc1ccccc1C(=O)N1CCOCC1)C1CCC(=O)N1C1CCCC1` (stereo unspecified), 0.4% (inactive); under `CCCN(CCc1ccccc1)C1CCc2c(O)cccc2C1` (stereo unspecified), 3.16% (inactive).
Take `COc1cccc(C(=O)Nc2ccc3nc4n(c(=O)c3c2)CCCCC4)c1`: the inhibition is 0.68% (inactive).
For `CCc1c(C)nc2cc(-c3cccs3)[nH]n2c1=O`, the inhibition was 27.4% (active).
In the case of `CC(C)(C)NC(=O)COc1ccc(CNc2ccc3[nH]c(=O)[nH]c3c2)cc1`, the inhibition is 64.6% (active).
Turning to `O=S(=O)(c1cccc(C(F)(F)F)c1)N1c2ccccc2-n2cccc2C1c1cccnc1` (stereo unspecified), the inhibition is -0.16% (inactive).
On to `Cn1c(C(=O)NCCN2CCc3ccccc3C2)cc2c(=O)[nH]c3ccccc3c21`, for which the inhibition was 5.1% (inactive).
Turning to `Cc1oc(C(N)=O)cc1COc1ccc(C(N)=O)cc1`, the inhibition is 3.54% (inactive).
Under `C=CCn1c(-c2ccc(Cl)cc2)ccc(C#N)c1=O` stands 1.41% (inactive).
Consider `C=CCN1CN(S(=O)(=O)c2ccc(OC)cc2)c2nc3ccccc3nc21`, for which the inhibition is 6.64% (inactive).
With `CC(C)(C)OC(=O)NNc1c2ccccc2nc2ccccc12`, the inhibition was 74.1% (active).
`O=C(O)C1CCCCC1C(=O)N1CCN(S(=O)(=O)c2ccc(F)cc2)CC1` (stereo unspecified): the inhibition was -1.39% (inactive).
In the case of `COc1cc2nc(N3CCN(C(=O)[C@@H]4CCCO4)CC3)nc(N)c2cc1OC`, the inhibition was 95.4% (active).
In the case of `CC(C)NC(=S)Nc1cccc2cnccc12`, the inhibition was -1.91% (inactive).
Under `CCN(C(=O)COC(=O)c1c(C)nn(-c2ccccc2)c1Cl)c1c(N)n(Cc2ccccc2)c(=O)[nH]c1=O` stands -2.12% (inactive); under `Cc1ccc(C2CC(c3cccc(Br)c3)n3nc(N)nc3N2)cc1` (stereo unspecified), 5.98% (inactive).
In the case of `CCOC(=O)Cc1cc(=O)[nH]c(=O)[nH]1`, the inhibition was 1.01% (inactive).
As to `COc1ccccc1N1CCN(CC(=O)NCCc2ccc(S(N)(=O)=O)cc2)CC1`, the inhibition was 0.12% (inactive).
In the case of `O=C(/C=C/[C@H]1O[C@@H](n2ccc(=O)[nH]c2=O)[C@H](O)[C@@H]1O)NCc1ccccn1`, the inhibition was -1.68% (inactive).
Under `COC(=O)c1sc(N2CCN(Cc3ccccc3)CC2)nc1N` stands 1.57% (inactive).
`COc1cc(C2C(C#N)=C(C)NC3=C2C(=O)CC(C)(C)C3)ccc1O` (stereo unspecified): the inhibition is 0.13% (inactive).
Under `COc1ccccc1OCC(=O)OCc1cc(-c2ccco2)on1` stands 2.93% (inactive).
For the molecule `O=[N+]([O-])c1cccc(/C=N/Nc2ncc(Br)cn2)c1`, the inhibition is 144% (active).
Under `COc1ccc(C(=O)C2CCCN(C(=O)c3cnsn3)C2)c(C)c1` (stereo unspecified) stands 2.56% (inactive); under `COc1ccc(CCN2C(=O)CC(N3CCC(C(N)=O)CC3)C2=O)cc1OC` (stereo unspecified), -1.48% (inactive).
